Measured values as given in the supplement of paper PMC3334620.
Over roughly 33,000 sequences, “E-score (-0.5 to 0.5)” has its median near -0.021; the highest 2% begin near 0.32. This excerpt belongs to a sample that is enriched for the highest values.

target: T1, Zap1 (UniProt P47043); experiment: PBM E-score (8-mer binding enrichment) (E-score (-0.5 to 0.5)); higher = stronger / more preferred TF binding; conditions: protein concentration: 200 nM; construct: GST-full length
T1 sequence: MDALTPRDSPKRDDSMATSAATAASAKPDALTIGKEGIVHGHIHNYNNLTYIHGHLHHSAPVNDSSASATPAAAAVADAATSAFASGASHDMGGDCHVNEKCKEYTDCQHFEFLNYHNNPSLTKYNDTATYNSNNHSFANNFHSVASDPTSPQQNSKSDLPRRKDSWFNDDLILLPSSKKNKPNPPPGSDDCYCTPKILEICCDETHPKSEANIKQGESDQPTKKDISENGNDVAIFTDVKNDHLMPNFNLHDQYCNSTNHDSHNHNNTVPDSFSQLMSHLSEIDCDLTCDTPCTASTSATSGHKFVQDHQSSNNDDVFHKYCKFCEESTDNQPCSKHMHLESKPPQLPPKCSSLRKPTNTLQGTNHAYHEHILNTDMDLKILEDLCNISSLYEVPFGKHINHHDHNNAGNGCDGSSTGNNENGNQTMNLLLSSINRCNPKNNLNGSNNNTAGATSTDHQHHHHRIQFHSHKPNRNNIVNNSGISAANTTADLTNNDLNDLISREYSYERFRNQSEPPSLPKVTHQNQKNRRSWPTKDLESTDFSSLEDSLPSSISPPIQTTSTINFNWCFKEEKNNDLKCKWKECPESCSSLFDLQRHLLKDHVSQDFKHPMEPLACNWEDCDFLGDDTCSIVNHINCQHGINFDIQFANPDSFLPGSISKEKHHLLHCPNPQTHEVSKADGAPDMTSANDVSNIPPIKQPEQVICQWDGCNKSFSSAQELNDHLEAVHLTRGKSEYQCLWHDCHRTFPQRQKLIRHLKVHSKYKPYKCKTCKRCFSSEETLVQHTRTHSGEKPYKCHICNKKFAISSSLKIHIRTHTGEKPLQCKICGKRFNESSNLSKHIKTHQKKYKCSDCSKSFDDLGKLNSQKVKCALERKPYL
Procedure, shortened: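 Universal all-10-mer Agilent arrays, fresh or stripped once, were converted to double-stranded form by primer extension. GST-tagged yeast transcription factors from PURExpress in vitro transcription/translation, full-length or DNA-binding domain only, were applied at about 100-200 nM and detected with fluorescent anti-GST. After masliner normalisation, the Universal PBM Analysis Suite scored each ungapped eight-base word together with its reverse complement by E-score.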

Sequence	PBM E-score
ATACCCAA	0.247
AAAGGACA	0.177
GCCCTTGA	0.00462
AAATCTTG	0.0159
CACTGCGC	-0.192
GTACCCTA	0.413
AACCTGAT	0.177
AACCTTCC	0.21
AACTAACT	0.00107
TGACCTCA	0.333
AGGGTTGC	0.46
AAAAGGTG	0.173
ACCTTTAA	0.383
AGATAACC	0.435
TAAACCTA	0.137
CGTTCCCA	-0.125
ATTTGCCG	-0.168
TATTAATA	0.0379
ACTGGCTA	-0.0583
ATCCAGAA	0.159
AGTCATGA	0.0992
CCAACCCG	0.148
CGGTTTCA	0.03
AAAATAAC	0.21

Sequence	PBM E-score
CACCTCTG	-0.0642
AAGGTTGG	0.281
TAACTAGA	0.227
CGTACCCA	-0.0471
ACCATAAG	0.0852
AACCCTAA	0.452
ATCTTATG	-0.00019
ATGGGCGG	-0.125
CTAGCAAC	-0.0149
GAGAGCAC	-0.00012
ACCCTCGG	0.329
CAAAACTC	0.0001
AACTTTAT	0.0578
ATACCTCC	-0.0021
AATAACCT	0.454
GGGTAATA	0.348
TACAAGTA	0.0103
AAGGTTGT	0.384
ACTCGTGG	0.0689
ACCCGAAT	0.254
AACCGGGA	0.133
AACCCCCG	-0.149
GTACCGCA	0.383
GCGTAACC	0.446

Sequence	PBM E-score
AGGTAAGA	0.125
TAAGGGCA	-0.0345
CGTCATGA	0.0742
CATGCCAC	-0.227
ACTTCTCT	-0.0321
ATGGTAAA	0.0888
AAGACCCC	0.323
TTGCTAAA	-0.0992
ACGACCCA	0.2
GGTTTTAC	0.108
ATTAATAC	0.344
GTACCCCA	0.35
CTGAAGTA	0.0214
ATACCCGC	0.314
TATGACCA	0.288
CAACCGAA	0.199
CAGCCAAG	-0.242
GCTTTGAC	0.0804
ACCCCTTG	0.279
ACCTTTAG	0.348
AAACAGGT	0.135
CCGAGAAA	0.187
AGACAAAC	-0.0937
CCCAATTC	0.157

Sequence	PBM E-score
TACCTTGA	0.337
GCCGCATA	0.102
CACCCCTC	0.239
ATACCTCA	0.223
AAGGTTAA	0.415
GATTCTTA	0.177
CAGATACA	0.0912
ACAATAGG	-0.0709
CACAACCG	0.289
ACACCCTG	0.21
AGGTACAA	0.15
GCCCTACC	0.0168
CATTGGAG	-0.0511
ATGTCACG	-0.195
TAGCCTAA	-0.0154
ATGTAACA	0.153
AAGTTATC	0.0532
GGCCTCGA	0.00761
AGGGTTGA	0.271
GGATAACC	0.436
AGTAACGA	0.0604
CCTCTTCC	-0.127
